# Sampled rows, rich in hits. Any-hit rate of the full collection: about 1.9%.
# ClpP mod – qHTS Assay for Activators of ClpP; ATP-dependent Clp protease proteolytic subunit (Bacillus subtilis (strain 168)), P80244; purified B. subtilis ClpP, FRET peptide cleavage, 20 min; Potency, µM (top dose mostly 57.5 µM); 340,000 compounds, 1.9% hits; active = well fitted falling curve with a large enough effect; inconclusive = small, poorly fitted or top-dose-only effect; inactive = no such curve, though single readings can be large or run the other way; also: the source files actives as falling curves though it sought activators and does not explain the sign; nearly all actives have a fitted effect of over 65% in size
#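 Buffer: 100 mM Tris/HCl pH8, 100 mM KCl, 0.05% low protease BSA, 2.5% glycerol, 0.01% Tween-20. ClpP 10 microg/mL final; 20 min RT; delta FRET normalized to ADEP and DMSO controls.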
# PINK1 modulator – A Quantitative High throughput Screen to Identify Chemical Modulators of PINK1 Expression. PINK1 immunofluorescence, high-content cytometry, 24 h. AID 624263, 2012. Potency, µM (series often up to 76.6 µM), usual class: activators. 410,000 compounds, 0.2% hits; active = well fitted activation curve with a large enough effect; inconclusive = small, poorly fitted or top-dose-only effect; cell line not stated here; also: nearly all actives have a fitted effect of over 65% in size
#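 Compound titrations (5 concentrations, 24 h) on a stable cell line; DMSO and CCCP controls. Endpoint: fixed-cell PINK1 immunofluorescence with mitochondrial, cell and nuclear markers, scanned by microplate cytometer.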
# Menin MLL FP TR – qHTS Assay for Inhibitors Targeting the Menin-MLL Interaction in MLL Related Leukemias: Competition With Texas Red Labeled MLL-derived Mutant Peptide. Menin + Texas Red MLL mutant peptide, fluorescence polarization. Potency, µM (highest dose often 61.6 µM), most hits filed as inhibitors. 270,000 compounds, 0.23% hits; active = well fitted inhibition curve with a large enough effect in the polarisation, with a control signal flat, not every such curve was filed as active; inconclusive = small, poorly fitted or top-dose-only effect, or effect the other way, or a change in a side signal; inactive = no such curve, though single readings can be large or run the other way; the % refers to the polarisation
# Target sequence (O00255 whole entry, looked up): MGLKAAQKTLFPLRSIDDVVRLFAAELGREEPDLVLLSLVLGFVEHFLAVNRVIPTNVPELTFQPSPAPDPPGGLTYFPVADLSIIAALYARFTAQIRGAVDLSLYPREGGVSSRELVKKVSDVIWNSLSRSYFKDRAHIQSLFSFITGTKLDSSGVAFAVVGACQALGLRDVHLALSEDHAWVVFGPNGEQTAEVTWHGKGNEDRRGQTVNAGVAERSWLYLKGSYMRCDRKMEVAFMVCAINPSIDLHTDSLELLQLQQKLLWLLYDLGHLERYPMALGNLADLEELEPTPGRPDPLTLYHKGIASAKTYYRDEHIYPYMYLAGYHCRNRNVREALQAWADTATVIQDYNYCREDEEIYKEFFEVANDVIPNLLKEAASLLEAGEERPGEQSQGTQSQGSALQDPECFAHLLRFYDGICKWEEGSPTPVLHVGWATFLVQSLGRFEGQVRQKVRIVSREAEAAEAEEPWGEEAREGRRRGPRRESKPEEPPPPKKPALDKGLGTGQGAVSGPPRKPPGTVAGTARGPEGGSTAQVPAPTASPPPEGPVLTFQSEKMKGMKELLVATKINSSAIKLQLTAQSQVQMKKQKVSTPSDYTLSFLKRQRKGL
# Epigenetic reg – Quantitative High-Throughput Screen for Regulators of Epigenetic Control. murine LDR cells, GFP reporter derepression, 30 h. Potency, µM (series often up to 53.9 µM), hits mostly activators. 280,000 compounds, 0.2% hits. AID 1865, 2009; active = well fitted activation curve with a large enough effect; inconclusive = small, poorly fitted or top-dose-only effect; also: nearly all actives have a fitted effect of over 60% in size
#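 In this reporter-derepression format, murine cells bearing a silenced integrated CMV-GFP locus incubate with test compound (30 h, 37 C), then are washed and imaged; fluorescent objects of 20–120 um count as induced cells.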
# Menin-MLL FL inh – qHTS Assay for Inhibitors Targeting the Menin-MLL Interaction in MLL Related Leukemias: Competition With Fluorescein Labeled MLL-derived Peptide. AID 1766, 2009. Fluorescence polarization, fluorescein-MLL peptide displacement from menin. 290,000 tested, under 10 active. FP activity change, % at 61.4 µM; active = well fitted curve in the direction sought with a large enough effect in the polarisation, not every such curve was filed as active; inconclusive = small, poorly fitted or top-dose-only effect, or effect the other way, or a change in a side signal; inactive = no such curve, though single readings can be large or run the other way; the % refers to the polarisation
# CXXC DNA block – qHTS Fluorescence Polarization Assay for Inhibitors of MLL CXXC domain - DNA interaction. Histone-lysine N-methyltransferase 2A (Homo sapiens), Q03164. MLL-CXXC / FITC-HOXA9 DNA fluorescence polarization. Potency, µM (titrated, usually from 115 µM), hits mostly inhibitors. 290,000 compounds, 0.037% hits. AID 2662, 2010; active = well fitted inhibition curve with a large enough effect in the polarisation, with a control signal flat, not every such curve was filed as active; inconclusive = small, poorly fitted or top-dose-only effect, or effect the other way, or a change in a side signal; inactive = no such curve, though single readings can be large or run the other way; the % refers to the polarisation
#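 Purified MLL-CXXC (added from a 7 uM solution) was preincubated 5 min at ambient with pinned compounds in 50 mM Tris-HCl pH 7.5, 50 mM NaCl, 1 mM DTT, 0.05% BSA. Fluorescein-labeled HOX-A9 DNA (50 nM solution) followed, 30 min, then polarization read.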
# A number is an active result; 0 = inactive; ? = inconclusive; - = not tested or not shown; [ ] = remark or other dose.
SMILES,ClpP mod,PINK1 modulator,Menin MLL FP TR,Epigenetic reg,Menin-MLL FL inh,CXXC DNA block
CC(=O)NC(C)(c1ccccc1)c1nc(-c2cnc3ccccc3c2)cs1 (stereo unspecified),?,0,-,-,-,-
Cc1c(C(=O)Nc2cccc(Cl)c2)oc2ccc(S(=O)(=O)N(C)C3CCCCC3)cc12,20µM,0,-,0,-,-
COc1cccc(N2CC(C(=O)Nc3nnc(SCc4cccnc4)s3)CC2=O)c1 (stereo unspecified),12.6µM,0,0,0,0,0
Cc1ccc(NC(=O)CC(=O)c2ccc([N+](=O)[O-])cc2)cc1S(=O)(=O)Nc1cccc(Cl)c1,0,32µM,?,0,0,0
Cc1[nH]c2ccccc2c1C(=O)COC(=O)c1ccccc1O,3.55µM,0,-,-,-,-
O=C(O)CCc1ccc(-c2ccccc2)n1CC(=O)O,31.6µM,0,0,0,0,0
COc1cc(/C=C/c2nc3ccccc3c(=O)[nH]2)ccc1OC(F)F,0,0,0,-,0,0
Cc1cc(C(=O)Nc2ccccc2-c2nc(CNC(=O)c3ccccc3Cl)c(C)o2)c(C)o1,-,0,-,-,-,-
Cc1cc(C)n2nc(SCc3nnc(-c4ccccc4Br)o3)nc2n1,17.8µM,0,0,0,0,0
COc1ccc(-n2c(-c3ccco3)nc3c(cnn3-c3ccc(C)cc3)c2=O)cc1,?,0,-,0,0,0
CCCCCCCNC(=O)COc1ccc2c(c1)C(=O)CC(C)(C)O2,28.2µM,0,?,0,0,0
Cc1noc(C)c1COC(=O)c1ccc(-c2nc3ccccc3s2)s1,20µM,0,0,0,0,0
O=CN1CCN(C(=O)c2ccc([N+](=O)[O-])cc2)CC1,0,0,0,0,0,0
Cc1cc(C)n2nc(SCC(=O)N3CCCC3)nc2n1,0,0,-,-,-,-
O=C(NCc1cccs1)c1ccc2c(c1)sc1nc(-c3ccc(F)cc3)cn12,0,0,-,0,-,-
N#Cc1nc(-c2ccco2)oc1NCCCN1CCOCC1,3.5µM,0,0[11.7 µM],0,0,0
c1csc(C2Nc3ccccc3-c3nc4ccccc4n32)c1 (stereo unspecified),0,0,0,0,-,0
O=C(NCc1ccco1)c1cc(-c2cccs2)nc2ccccc12,25.1µM,0,0,0,0,0
COc1cc(-c2cc(C)c3cccc(OC)c3n2)cc2c1OCCN(C(=O)CCn1nc(C)cc1C)C2,-,0,-,-,-,-
O=C(CSc1nc2ccccc2c(=O)n1CCCN1CCOCC1)Nc1cccc(S(=O)(=O)N2CCCCCC2)c1,17.8µM,0,0,0,0,0
CC1(C)CC(=O)c2c(nc3ccccc3c2N)C1,32µM,0,0,0,0,0
CC(C)NC(=O)[C@@H]1C[C@@H](Sc2ccccn2)CN1C1CCN(C)CC1,-,0,-,-,-,-
CN(C)CCNc1ncnc2c1sc1nc(N3CCCC3)c3c(c12)CC(C)(C)OC3,-,0,-,0,0,?
Cc1ccc(C(=O)N/N=C(/CC(=O)c2cccs2)C(F)(F)F)cc1,0,45µM,?,0,0,0
CCn1c(NCCCO)nc2c(c1=O)C(C)(CC)Cc1ccccc1-2 (stereo unspecified),0,0,-,0,0,0
SMILES,ClpP mod,PINK1 modulator,Menin MLL FP TR,Epigenetic reg,Menin-MLL FL inh,CXXC DNA block
CC(C)(C)NC(=O)C(c1ccco1)N(C(=O)Cn1nnc(-c2ccc(F)cc2)n1)c1cccc(F)c1 (stereo unspecified),0,13µM,0,0,0,0
CCN(CCN(C)Cl)/[N+]([O-])=N/Oc1ccc([N+](=O)[O-])cc1[N+](=O)[O-],-,0,-,-,-,-
CC1(C)CC(=O)C2=C(C1)N(CCN1CCOCC1)C1=C(C(=O)CC(C)(C)C1)C2c1ccc(Cl)cc1,0,0,-,0,0,0
COc1ccccc1N1C(=O)c2ccccc2NC1c1ccncc1 (stereo unspecified),?,0,0,0,0,0
COC(=O)c1ccc(COc2ccc3c(C)c(C)c(=O)oc3c2)o1,2.8µM,0,0,0,0,0
Cc1ncc2c(c1CNC(=O)c1cncs1)CCN(C(=O)c1csc(-c3cccs3)n1)C2,-,0,-,-,-,-
COc1ccc(CC(=O)N2CCN(c3ccccn3)CC2)cc1OC,22.4µM,0,0,0,0,0
CN(c1ccccc1)S(=O)(=O)c1nnc(NC(=O)c2cccs2)s1,0,0,-,?,-,-
N=c1c(C(=O)NCc2ccccc2)cc2c(=O)n3ccccc3nc2n1Cc1ccco1,0,0,0,0,0,0
Cc1ccc(S(=O)(=O)n2nc(C)c(S(=O)(=O)N3CCC(C)CC3)c2C)cc1,0,0,-,0,-,-
CC(C)c1ccc(CN2CCC(C)(Oc3ccc(Cl)cc3)C2)cc1 (stereo unspecified),0,?,-,-,-,-
ONC(=Nc1ccc(Cl)cc1)c1ccc(Cl)cc1,0,0,0,0,0,0
O=[N+]([O-])c1ccc2cc[nH]c2c1,17.8µM,0,-,-,-,-
NC(=S)NNC(=O)Nc1ccc(Cl)c(Cl)c1,22µM,0,0,0,0,0
C[C@@H]1CN([C@@H](C)CO)C(=O)CCCn2nncc2CO[C@H]1CN(C)Cc1ccncc1,0,0,-,-,-,-
CCOc1ccc(-n2cc(-c3ccccc3)c3c(NC4CCCC4)ncnc32)cc1,11µM,0,-,0,-,-
CCN1CCN(c2cc(C)c3cc(NC(=O)Cc4ccccc4OC)ccc3n2)CC1,28µM,0,0,0,0,0
O=C(/C=C/c1ccc(F)cc1)NCc1ccco1,0,0,?,0,0,0
CCc1ccc2occ(CC(=O)Nc3c(C(=O)Nc4ccc(C)cc4)oc4ccccc34)c2c1,0,0,-,0,-,-
COc1ccc2nc(Nc3nc4cc5c(cc4s3)OCO5)sc2c1,13µM,?,?,0,0,0
CCC1CN(CCNC(=O)c2cccc3nccnc23)Cc2cc(OC)ccc2O1 (stereo unspecified),-,0,-,-,-,-
CN1CCN(/N=C/c2nc(-c3cccc([N+](=O)[O-])c3)n3ccccc23)CC1,0,0,0,0,0,0
C=CCNC(=S)NC1CC(C)(C)NC(C)(C)C1,0,0,0,0,0,0
CC(C)c1nc(C(=O)N2CCOc3ccc(CN4CCN(c5ccccn5)CC4)cc3C2)cs1,-,0,-,-,-,-
COc1ccc([N+](=O)[O-])cc1NC(=O)CSc1nc(C)c(C)c(C)n1,0,0,0,0,0,0
CN(CCNC(=O)c1c[nH]c2c1ccc1ccccc12)CCNC(=O)c1c[nH]c2c1ccc1ccccc12,28µM,0,-,-,-,-
Cc1cc(C)c(C)c(S(=O)(=O)Nc2ccccc2C(=O)NCCCn2ccnc2)c1C,35.5µM,0,0,0,0,0
Cc1ccc(Nc2nc(-c3ccc(S(=O)(=O)N4CCOCC4)cc3)cs2)cc1,13µM,0,-,-,-,-
COc1cc2c(=O)n(CC3CCCO3)c(=O)n(CC(=O)Nc3cccc(Cl)c3)c2cc1OC (stereo unspecified),31.6µM,0,0,0,0,0
CCOc1ccc(CCNc2ncnc3onc(-c4ccc(F)cc4)c23)cc1OCC,0,0,-,0,-,-
